# Data: PubChem BioAssay (NCATS)
# Inconclusive results are not listed. Activity calls are given as the source filed them. Calls come from the whole dose curve; as a rule, active = well fitted cell-killing curve with a large enough effect; inconclusive = small, poorly fitted or top-dose-only effect, or effect the other way; inactive = no such curve, though single readings can be large or run the other way.
# Experiments:
# [1] = Viability qHTS for spleen associated tyrosine kinase inhibitor (SYKi) naive MV4-11 cells (AID 1963823); note: nearly all actives have a fitted effect of over 40% in size
# Summary of the method: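 Read-out: CellTiter-Glo luminescence. Exposure: 72 hr, 37 C, 5% CO2, 95% humidity. Cells: MV4-11 without SYK inhibitor history, 500/well, qHTS format.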
# [2] = Viability qHTS for spleen associated tyrosine kinase inhibitor (SYKi) drug resistant MV4-11 cells (AID 1963824); note: nearly all actives have a fitted effect of over 35% in size
# Summary of the method: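 SYK inhibitor-resistant MV4-11 AML cells, 500 per well, added to predispensed compounds and incubated 72 hr at 37 C, 5% CO2. Viability measured by CellTiter-Glo luminescence after 10 min at room temperature.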
# Potency is the fitted concentration of half-maximal effect.
SMILES,Potency [1],Potency [2],viability (% of control) [1],"viability, % of control [2]"
C=C1C(=O)OC2CC3(C)C(O)C(=O)C=C(C)C3CC12 (configuration not stated),23.1 µM (active),7.31 µM (active),–,–
C[C@@H]1O[C@@H](O[C@H]2[C@@H]3C=CO[C@@H](O[C@@H]4O[C@H](CO)[C@@H](O)[C@H](O)[C@H]4O)[C@@H]3[C@@]3(CO)O[C@@H]23)[C@H](OC(=O)/C=C/c2ccccc2)[C@H](O)[C@H]1O,inactive,inactive,–,–
C=C(C)C1CCC2(C(=O)OC3OC(COC4OC(CO)C(O)C(O)C4O)C(OC4OC(C)C(O)C(O)C4O)C(O)C3O)CCC3(C(=O)O)C(CCC4C5(C)CCC(=O)C(C)(C)C5CCC43C)C12 (configuration not stated),–,–,84.8% [at 9.25 µM] (inactive),91.7% [at 9.25 µM] (inactive)
CC(=O)OC1C(=O)C2(C)C(O)CC3OCC3(OC(C)=O)C2C(OC(=O)c2ccccc2)C2(O)CC(OC(=O)C(O)C(NC(=O)c3ccccc3)c3ccccc3)C(C)=C1C2(C)C (configuration not stated),0.0058 µM (active),0.0073 µM (active),–,–
C=C1C(=O)OC2C3=C(C)C(=O)CC3C(C)CC(O)C12 (configuration not stated),13 µM (active),6.51 µM (active),–,–
NC(=O)C1=C(O)[C@@]2(O)C(=O)C3=C(O)c4c(O)cccc4C[C@H]3C[C@H]2CC1=O,3.32 µM (active),2.63 µM (active),–,–
CC(C)(O)C1CCC(C)(C2CCC3(C)C4CCC5C(C)(C(=O)OC6OC(CO)C(O)C(O)C6O)C(O)CC(O)C56CC46CCC23C)O1 (configuration not stated),inactive,inactive,–,–
O=C(OC[C@H]1O[C@@H](Oc2ccccc2CO)[C@H](O)[C@@H](O)[C@@H]1O)c1ccccc1,inactive,inactive,–,–
COC1CC(O[C@H]2CC[C@@]3(C)C(CCC4C3[C@H](OC(C)=O)[C@@H](OC(=O)/C=C/c3ccccc3)[C@]3(C)C(C(C)=O)CC[C@]43O)C2)OC(C)C1OC1CC(OC)C(OC2CC(OC)C(OC3OC(C)C(OC4OC(CO)C(O)C(O)C4O)C(OC)C3O)C(C)O2)C(C)O1 (some centres not stated),–,–,48.3% [at 9.25 µM] (inactive),45.7% [at 9.25 µM] (inactive)
Cc1oc2nc3c(c(NC(=O)CN4CCCC4=O)c2c1C)CCCC3,inactive,inactive,–,–
CC1CCC23COC(=O)C2=CC(O)CC3C1(C)CCC1=CC(=O)OC1O (configuration not stated),inactive,inactive,–,–
CC(C)C[C@H](NC(=O)[C@@H]1O[C@H]1C(=O)O)C(=O)NCCCCN=C(N)N,inactive,inactive,–,–
C=C1CCC2(C(=O)OC3OC(CO)C(O)C(O)C3O)CCC3(C)C(=CCC4C5(C)CCC(OC6OC(CO)C(OC7OC(C)C(O)C(O)C7O)C(OC7OCC(O)C(O)C7O)C6O)C(C)(C)C5CCC43C)C2C1 (configuration not stated),–,–,89.9% [at 9.25 µM] (inactive),105% [at 9.25 µM] (inactive)
C[C@@H]1O[C@@H](OC(=O)Cc2ccccc2)[C@H](O)[C@H](O)[C@H]1O,inactive,inactive,–,–
CC(C)=CCC[C@](C)(O)[C@H]1CC[C@]2(C)[C@@H]1[C@H](O)CC1[C@@]3(C)CC[C@H](O)C(C)(C)C3[C@@H](O[C@@H]3O[C@H](CO)[C@@H](O)[C@H](O)[C@H]3O[C@@H]3OC[C@@H](O)[C@H](O)[C@H]3O)C[C@]12C (some centres not stated),inactive,inactive,–,–
N#Cc1cnc2c(Cl)cc(NCc3cn(CCN4CCCCCC4)nn3)cc2c1Nc1ccc(F)c(Cl)c1,9.2 µM (active),13 µM (active),–,–
C=C1CCC2[C@](C)(CCC[C@@]2(C)C=O)[C@H]1CC/C(C)=C/CO (some centres not stated),20.6 µM (active),20.6 µM (active),–,–
COc1cc2c(cc1NS(=O)(=O)c1ccc(Br)cc1C)n(C)c(=O)n2C,2.31 µM (active),2.31 µM (active),–,–
CC(C)(O)C1CC=C(C(=O)OC[C@H]2O[C@@H](OC(=O)C3=CCC(C(C)(C)O)CC3)[C@H](O)[C@@H](O)[C@@H]2O)CC1 (some centres not stated),inactive,inactive,–,–
CC(OC1OCCN(Cc2n[nH]c(=O)[nH]2)C1c1ccc(F)cc1)c1cc(C(F)(F)F)cc(C(F)(F)F)c1 (configuration not stated),9.2 µM (active),5.8 µM (active),–,–
COc1cc2c(c(OC)c1O)C(c1ccc(O)cc1)C1C(=O)OC3C(COC(=O)C1=C2)OC(CO)(OC1OC(COC(=O)/C=C/c2ccc(OC4OC(C)C(O)C(O)C4O)cc2)C(O)C(O)C1O)C3O (configuration not stated),–,–,95.6% [at 9.25 µM] (inactive),81.2% [at 9.25 µM] (inactive)
